PubChem BioAssay (NCATS)
Records with an inconclusive call do not appear. The source made the active and inactive calls. The call rests on the fitted dose curve; in most records, active means well fitted curve in the direction sought with a large enough effect; inconclusive means small, poorly fitted or top-dose-only effect, or another doubt; inactive means no such curve, though single readings can be large; an effect the other way counts as inactive or inconclusive.

Key:
[1] = qHTS for Inhibitors of Plasmodium falciparum (DD2) proliferation (AID 504314);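 further: parasite DNA measured by SYBR Green fluorescence after red cell lysis; plate controls were DMSO vehicle for no effect and artemisinin wells for full effect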
In short: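 Erythrocytes infected with P. falciparum (0.3% parasitemia, 2.5% hematocrit final) were incubated with compounds for 72 h at 37C, 5% CO2. Parasite DNA was detected by SYBR Green I fluorescence after saponin/Triton lysis, normalized to artemisinin (0.29 uM) and DMSO controls.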

[2] = qHTS for Inhibitors of Plasmodium falciparum (GB4) proliferation (AID 504315);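 further: 0% = DMSO vehicle and -100% = 0.29 µM artemisinin control; nearly all actives have a fitted effect of over 50% in size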
In short: (§1)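 Erythrocytes infected with P. falciparum line (0.3% parasitemia, 2.5% hematocrit final) incubated with compounds 72 h at 37 °C, 5% CO2; SYBR Green lysis buffer added, fluorescence read next day. Normalized to 0.29 uM artemisinin and DMSO.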

[3] = qHTS for Inhibitors of Plasmodium falciparum (7G8) proliferation (AID 504316);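 further: series mostly up to about 6.7 µM; 0% = DMSO vehicle and -100% = 0.29 µM artemisinin full kill; nearly all actives have a fitted effect of over 65% in size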
In short: as §1

[4] = qHTS for Inhibitors of Plasmodium falciparum (HB3) proliferation (AID 504318);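 further: 0% = DMSO vehicle and -100% = artemisinin control; nearly all actives have a fitted effect of over 60% in size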
In short: as §1

[5] = qHTS for Inhibitors of Plasmodium falciparum (CP250) proliferation (AID 504320);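 further: plate controls were DMSO vehicle for no effect and 0.29 µM artemisinin control for full effect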
In short: as §1

CC1(OC(=O)C2CCCC2)C(=O)C=C2C=C(c3ccsc3)N(C3CCCC3)C=C2C1=O (stereo not drawn)
inactive: activity, negative = inhibition [1] -4.53% [at 1.12 µM] | Potency [2] | Potency [3] | Potency [4]

COC(=O)[C@H]1[C@@H](c2ccccc2)NC(=O)N(Cc2ccccc2)[C@@H]1C
inactive: Potency [1] | Potency [2] | Potency [3]

COC1=CC2C(=O)C(C1=O)C1c3ccccc3CC21 (stereo not drawn)
inactive: Potency [1] | Potency [2] | Potency [3] | Potency [4] | Potency [5]

COc1ccc2c(c1)C(=O)[C@H](OC(=O)Nc1ccc(OC(F)F)cc1)[C@@H](c1ccc(OC)c(Br)c1)O2
inactive: Potency [1] | Potency [2] | Potency [3] | Potency [4] | Potency [5]

CCN(CC)CCCN=C1NC(c2ccccc2)C(C(=O)OC)=C(C)N1CC (stereo not drawn)
inactive: Potency [1] | Potency [2] | Potency [3] | Potency [4] | Potency [5]

CCN1C(=O)N[C@@H](c2ccccc2)[C@@H](C(=O)OC)[C@H]1C
inactive: Potency [1] | Potency [2] | Potency [4] | Potency [5]

CC(CCC#N)[N+](=O)[O-] (stereo not drawn)
inactive: Potency [1] | Potency [2] | Potency [4] | Potency [5]

COc1cccc(CO[C@H]2C=C[C@@H](c3ccccc3)O[C@H]2CO)c1
inactive: Potency [1] | Potency [2] | Potency [4] | Potency [5]

COC(=O)N1C2CC3(C)CC(=O)CC1(C)C3c1ccccc12 (stereo not drawn)
inactive: Potency [1] | Potency [2] | Potency [3] | Potency [5]

COC(=O)CC=C1c2ccc3c(c2[C@@H](OC)[C@@H]1C)OCO3
inactive: Potency [1] | Potency [2] | Potency [3] | Potency [5]

C=COC[C@@H]1CN2[C@H](c3ccc(Br)cc3)[C@H](C)CC[C@H]2C(=O)O1
inactive: Potency [1] | Potency [2] | Potency [3] | Potency [4] | Potency [5]

COc1cccc([C@H](O)Cn2cc(-c3ccc(CON=C(C)C)cc3)nn2)c1
inactive: Potency [1] | Potency [2] | Potency [3] | Potency [4] | Potency [5]

C=CCN1c2ccccc2[C@]23CCC(=O)N(Cc4ccco4)C2=NC(C(=O)OC)=C(C(=O)OC)[C@H]13
inactive: Potency [1] | Potency [2] | Potency [4] | Potency [5]

Cc1ccc(S(=O)(=O)OC[C@@H]2CN3[C@H](c4ccc(Br)cc4)[C@H](C)CC[C@H]3C(=O)O2)cc1
inactive: Potency [1] | Potency [2] | Potency [4] | Potency [5]

CCC(=O)C[C@@H](NC(=O)OC)c1ccccc1
inactive: Potency [1] | Potency [2] | Potency [3] | Potency [4] | Potency [5]

C=CCN1c2ccccc2[C@]23C[C@@H](C(=O)OC)N(C(=O)Nc4ccccc4F)C2=NC(C(=O)OC)=C(C(=O)OC)[C@H]13
inactive: Potency [1] | Potency [2] | Potency [3] | Potency [5]

O=C1N[C@H](Cc2ccccc2)C(=O)N1Cc1cccc2ccccc12
inactive: Potency [1] | Potency [2] | Potency [3] | Potency [4] | Potency [5]

O=C1C[C@@H](c2ccccc2)[C@H](c2ccc(Br)cc2)O1
inactive: Potency [1] | Potency [2] | Potency [3] | Potency [4] | Potency [5]

COC1=C[C@H](C(=O)NC2CCN(Cc3ccccc3)CC2)[C@@]2(C)Cc3ccccc3[C@@H]2CC1=O
inactive: Potency [1] | Potency [2] | Potency [5]

C#CCCCON=C1C[C@@H](O)[C@H](O)[C@H]2[C@@H]3C(=O)N(C4CCCCC4)C(=O)[C@@H]3CC[C@H]12
inactive: Potency [1] | Potency [2] | Potency [3] | Potency [5]

CCOC(=O)c1c(C(=O)OCC)c2c3ccccc3cc(C)n2c1C(=O)OC
inactive: Potency [1] | Potency [2] | Potency [4] | Potency [5]

COC(=O)N[C@H](CC(C)=O)c1cccc(C(F)(F)F)c1
inactive: Potency [1] | Potency [2] | Potency [3] | Potency [4] | Potency [5]

COC(=O)[C@@H](O)CC[C@@H](C)Cc1c(OC)c(OC)c(C)c(OC)c1OC
inactive: Potency [1] | Potency [2] | Potency [3] | Potency [4] | Potency [5]

COC1=C[C@H](C(=O)NCc2ccc(Br)cc2)C(C)C(c2ccccc2)CC1=O (stereo partly drawn)
inactive: Potency [1] | Potency [2] | Potency [3] | Potency [5]

CCOC(=O)NN=C1C[C@@H](O)[C@@H](O)[C@@H]2[C@H]3C(=O)N([C@@H](C)c4ccccc4)C(=O)[C@@H]3CC[C@H]12
inactive: Potency [1] | Potency [2] | Potency [3] | Potency [4] | Potency [5]

CC(=O)OC[C@H]1O[C@@H](ON=C2C[C@@H](O)[C@@H](O)[C@@H]3[C@H]4C(=O)N(C5CCCCC5)C(=O)[C@@H]4CC[C@@H]23)[C@H](OC(C)=O)[C@@H](OC(C)=O)[C@H]1OC(C)=O
inactive: Potency [1] | Potency [2] | Potency [3] | Potency [5]

COc1cccc([C@H]2Oc3ccc(OC)cc3C(=NOCC[C@@H]3C=C[C@H](OC(C)=O)[C@@H](COC(C)=O)O3)[C@H]2O)c1
inactive: Potency [1] | Potency [2] | Potency [3] | Potency [4] | Potency [5]
